Data from PubChem BioAssay AID651718 (The Scripps Research Institute Molecular Screening Center, 2012).
The whole screen tested about 360,000 compounds, of which about 2,700 (0.75%) were called active. Many of the other results were omitted from the sample, so actives are more common in it than they were. Unmarked numbers belong to inactive results. Cut-off read from the data, not from the text of the source: active = inhibition above about 4.5%; inactive = the rest.

Each compound was assayed on Methionine sulfoxide reductase A (Bos taurus) (assay: inhibition of methionine sulfoxide reductase A – biochemical, absorbance, bovine, HTS, primary screen (AID 651718;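 note: 0% = vehicle wells with enzyme and 100% = reference inhibitor wells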)). Conditions: purified bovine MsrA, absorbance read-out; at 15.5 µM; active compounds read high.

Q: `COc1ccccc1Cc1c(-c2ccc(F)cc2)nc2ccc(C)cn12` was tested. Which inhibition did it give?
A: Its inhibition is -0.14%.

Q: With `COc1ccc(NC(=O)NNC(=O)COc2cc(C)c(Cl)c(C)c2)c(OC)c1` as the compound, how does the inhibition read?
A: Its inhibition is -0.36%.

Q: How did the inhibition turn out when `O=C(NC(Cc1ccccc1)C(=O)O)/C(=C\c1ccccc1)NC(=O)c1ccco1` (stereo not drawn) was run?
A: The inhibition was -0.85%.

Q: `Cc1c(C=O)c2ccccc2n1CC(=O)O` was tested. Which inhibition did it give?
A: The inhibition was 2.23%.

Q: How did the inhibition turn out when `Cn1c(=O)c2c(nc(N/N=C/c3cccs3)n2Cc2ccc(Br)cc2)n(C)c1=O` was run?
A: Its inhibition is -0.37%.

Q: `O=C(O)c1ccc(N/N=C/c2cn(-c3ccccc3)nc2-c2cccs2)cc1` was tested. Which inhibition did it give?
A: The inhibition was 8.7% (active).

Q: With `CC(=O)c1ccc(N2CCN(C(=O)c3ccc4nc[nH]c4c3)CC2)cc1` as the compound, how does the inhibition read?
A: The inhibition was 4.75% (active).

Q: For `CCOc1cc(/C=C2\SC(N3CCCC(C)C3)=NC2=O)ccc1O` (stereo not drawn), which inhibition is on record?
A: Its inhibition is 3.02%.

Q: How did the inhibition turn out when `CN(C)S(=O)(=O)c1cccc(NC(=S)N/N=C/C(=O)c2ccccc2)c1` was run?
A: The inhibition was 1.15%.

Q: Which inhibition does the source give for `CC(=O)Nc1ccc2c3c(ccc([N+](=O)[O-])c13)CC2` here?
A: Its inhibition is 0.76%.

Q: For `COc1ccc(C2=CN(Cc3ccccc3)C(c3ccc(OC)cc3)CC2=O)cc1` (stereo not drawn), which inhibition is on record?
A: The inhibition was -0.65%.

Q: `CSc1nc2c(c(=O)[nH]1)C(c1cccc(Cl)c1Cl)CC(=O)N2` (stereo not drawn) was tested. Which inhibition did it give?
A: The inhibition was -1.13%.

Q: `O=C(COC(=O)/C=C/c1cn(-c2ccccc2)nc1-c1cccnc1)Nc1ccc(Cl)cc1Cl` was tested. Which inhibition did it give?
A: Its inhibition is 0.05%.

Q: `CCCCn1c(N)c(N(CCOC)C(=O)COc2c(C)cccc2C)c(=O)[nH]c1=O` was tested. Which inhibition did it give?
A: The inhibition was 0.79%.

Q: With `CCOC(=O)CNC(=O)N(C)[C@H]1C[C@H]2c3[nH]c4c(-c5ccc6c(c5)OCO6)cccc4c3CCN2C(=O)[C@H]1[C@H](C)O` as the compound, how does the inhibition read?
A: The inhibition was 0.91%.

Q: For `Cc1cccc(N2CCN(c3ccc(C(N)=O)cc3[N+](=O)[O-])CC2)c1C`, which inhibition is on record?
A: Its inhibition is -0.25%.

Q: Which inhibition does the source give for `Nc1nc2c(ncn2[C@@H]2O[C@H](C(=O)N[C@H](Cc3ccccc3)C(=O)NCC3CCCCC3)[C@@H](O)[C@H]2O)c(=O)[nH]1` here?
A: Its inhibition is 0.66%.

Q: For `O=C(C(=O)N1CCC(CNC(=O)c2cccnc2Cl)CC1)c1cccs1`, which inhibition is on record?
A: The inhibition was 0.64%.

Q: With `COc1cc(/C=N/Nc2nn3cnnc3c3ccccc23)cc(OC)c1OC` as the compound, how does the inhibition read?
A: Its inhibition is 5.31% (active).

Q: Which inhibition does the source give for `COc1ccc(N2C(=O)C3C(C2=O)C(C(=O)c2ccccc2)N2CCCC32)cc1` (stereo not drawn) here?
A: The inhibition was 1.03%.

Q: `Cc1ccc(C)c(NC2=NCC(=O)N2c2ccc3c(c2)OCCO3)c1` was tested. Which inhibition did it give?
A: The inhibition was 0%.

Q: With `COc1cccc(C2/C(=C(/O)c3ccc(F)cc3)C(=O)C(=O)N2CCN(C)C)c1` (stereo not drawn) as the compound, how does the inhibition read?
A: The inhibition was 2.59%.

Q: `O=Cc1cn(-c2ccccc2)nc1-c1ccccn1` was tested. Which inhibition did it give?
A: The inhibition was 9.1% (active).
